Screening data: PubChem BioAssay, National Center for Advancing Translational Sciences (NCATS)
FBPA Giardia inh: inhibitors of Giardia lamblia fructose-1,6-bisphosphate aldolase. A8B2U2. purified Giardia FBPA. Potency, µM (series often up to 59.6 µM), for inactives: at the top dose activity, negative = inhibition, actives largely listed as inhibitors. actives 0.71% (n = 290,000). AID 2451; further: on the % scale 0 is the no-effect control and ±100 the full control effect; nearly all actives have a fitted effect of over 55% in size
Target sequence (A8B2U2 whole entry, looked up): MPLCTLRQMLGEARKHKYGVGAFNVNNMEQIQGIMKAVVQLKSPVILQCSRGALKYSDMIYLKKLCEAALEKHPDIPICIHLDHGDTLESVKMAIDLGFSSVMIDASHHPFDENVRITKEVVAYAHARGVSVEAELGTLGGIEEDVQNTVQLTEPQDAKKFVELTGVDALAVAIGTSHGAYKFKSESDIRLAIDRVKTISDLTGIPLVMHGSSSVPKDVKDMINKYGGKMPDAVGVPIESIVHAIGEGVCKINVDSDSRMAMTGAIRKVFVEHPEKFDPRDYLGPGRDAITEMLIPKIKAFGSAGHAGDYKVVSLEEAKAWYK
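Giardia FBPA (40 nM reagent) was preincubated 10 min at RT with compound (up to 57.5 uM final), then substrate plus GAPDH/TPI/NAD/arsenate coupling system with diaphorase/resazurin was added; resorufin fluorescence (525/598 nm) was read after 20 min.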
LmPK inhibitor: LmPK (Leishmania mexicana) enzyme inhibition | Q27686 | purified LmPK, Kinase-Glo ATP luminescence, 1 h | actives 0.37% (n = 290,000) | Potency, µM (series often up to 57.5 µM), for the others: top-dose activity change, negative = inhibition, actives largely listed as inhibitors | AID 1721; further: on the % scale 0 is the no-effect control and ±100 the full control effect
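Screened at intermediate enzyme activity to detect both inhibitors and activators: LmPK at 0.1 nM, with a 0.5 nM enzyme column as activation reference. PEP 0.5 mM, ADP 0.1 mM; ATP detected by luminescence after 1 h.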
NS1 function inh: inhibitors of influenza NS1 protein function; actives 0.4% (n = 270,000); Potency, µM (highest dose often 46.1 µM), for inactives: at the highest dose activity, positive = more growth; AID 2326; calls by dose curve; further: actives are rising curves; nearly all actives have a fitted effect of over 50% in size
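S. cerevisiae expressing influenza A NS1, grown in glucose, washed, then diluted 1:100 into pH 6.0 -URA galactose medium with 23 nl compound. Growth recovery read as OD600; NS1-free strain serves as control.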
Tb PYK inh: inhibitors of Trypanosoma brucei pyruvate kinase; TbPYK enzyme, Kinase-Glo Plus ATP luminescence, 45 min; Potency, µM (titrated, usually from 76.8 µM), for inactives: top-dose activity, negative = inhibition, usual class: inhibitors; actives 0.12% (n = 410,000); AID 624173; further: on the % scale 0 is the no-effect control and ±100 the full control effect; nearly all actives have a fitted effect of over 50% in size
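Glycolytic pyruvate kinase of T. brucei was incubated with substrate, test compound and 130 uM ADP for 45 minutes at room temperature. Luminescent Kinase-Glo Plus signal was measured after 10 minutes.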
RE007 growth inh: less growth of the S. pombe RE007 Vpr strain. S. pombe RE007 Vpr strain, BacTiter-Glo ATP luminescence, 24 h. AID 651644. Potency, µM (highest dose often 92.2 µM), for the others: at the highest dose activity change, negative = less growth, hits mostly inhibitors. actives 0.21% (n = 360,000); active means well fitted falling curve with a large enough effect; inconclusive means small, poorly fitted or top-dose-only effect; inactive means no such curve, though single readings can be large or run the other way; further: on the % scale 0 is the no-effect control and ±100 the full control effect; nearly all actives have a fitted effect of over 50% in size
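Fission yeast RE007 carrying one integrated HIV-1 vpr copy, seeded at OD 0.01 in PMG+AL medium with 23 nL pinned compound. Grown 24 h at 30 degrees; viability read by BacTiter-Glo luminescence after 5 min.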
Sm TGR block: inhibitors of Schistosoma mansoni thioredoxin glutathione reductase; actives 3% (n = 360,000); Potency, µM (doses to about 114 µM), without a hit: top-dose activity change, negative = inhibition, most hits filed as inhibitors; purified TGR, DTNB reduction, TNB absorbance 405 nm; further: on the % scale 0 is the no-effect control and ±100 the full control effect; nearly all actives have a fitted effect of over 60% in size
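First, TGR (20 nM dispensed) and NADPH were mixed with compound. Second, a 15 min room-temperature incubation followed. Third, further NADPH and then DTNB were added to start the reaction. Finally, TNB absorbance was monitored kinetically.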
Active calls of the source: *; ? = inconclusive; . = no result shown; [ ] = dose if it differs, or a comment. This is a sample that favours compounds with a hit; in the whole collection about 3.5% have one here. Unless noted, the call rests on the fitted dose curve; in most records, active means well fitted curve in the direction sought with a large enough effect; inconclusive means small, poorly fitted or top-dose-only effect, or another doubt; inactive means no such curve, though single readings can be large; an effect the other way counts as inactive or inconclusive. Potency means the concentration at half of the fitted maximal effect.

SMILES	FBPA Giardia inh	LmPK inhibitor	NS1 function inh	Tb PYK inh	RE007 growth inh	Sm TGR block
Cc1cc(C)c2[nH]c(=O)c(C(c3nnnn3C(C)(C)C)N3CCN(C(=O)c4ccco4)CC3)cc2c1 (stereo not drawn)	0%	8%	-9%	?	9%	79µM*
CCc1nn2c(=O)cc(COC(=O)c3cccc(NC(=O)c4cccs4)c3)nc2s1	.	.	.	-8%	.	1%
Nc1ccccc1C(=O)OCC(=O)c1ccc2c(c1)OCCO2	14%	14µM*	13%	-19%	-15%	28%
COc1ccc(NS(=O)(=O)c2ccc(Br)cc2)cn1	-8%	-3%	-6%	2%	1%	7%
CC(=O)c1ccccc1C(=O)N1CCCC(C(=O)c2ccc(C(F)(F)F)cc2)C1 (stereo not drawn)	-4%	10%	-5%	7%	-7%	40µM*
COCCn1c(=O)[nH]c2cc(C(=O)N3CCN(c4ccc(Cl)cc4)CC3)ccc2c1=O	-7%	0%	20%	2%	21%	3%
O=C(O)c1cccc(NC2=C(Cl)C(=O)c3ccccc3C2=O)c1	?	-19%	.	-3%	-9%	1.6µM*
CCC(C(=O)N1CCN(c2ccccc2)CC1)n1c(C)c2cnn(-c3ccccc3)c(=O)c2c1C (stereo not drawn)	.	.	.	-4%	.	-22%
O=S(=O)(c1ccccc1)c1ccc(C(F)(F)F)cn1	2%	0%	-4%	-6%	7%	14µM*
Cc1ccc(CNC(=O)CN(c2ccc(C(C)C)cc2)S(=O)(=O)c2c(C)n[nH]c2C)cc1	.	.	.	-4%	.	-10%
COc1ccc(S(=O)(=O)c2cn(C)c3cc(N4CCOCC4)c(F)cc3c2=O)cc1	.	.	.	-3%	.	-2%
CCOC(=O)c1ccc(NC(=O)c2c(NCc3sccc3C)sc3c2CCCCC3)cc1	.	.	.	?	.	50µM*
CN1C(=O)/C(=C/c2ccc(Cl)s2)C(=O)NC1=S	2%	8%	12%	-17%	-14%	7.9µM*
c1nc(SSc2ncnc3nc[nH]c23)c2[nH]cnc2n1	.	.	.	3.5µM*	-1%	.
Cc1ccc(N(Cc2cccs2)C(=O)c2ccc(OC(C)C)cc2)cc1	.	.	.	0%	.	-8%
COc1ccc(C(=O)Nc2ccccc2)cc1S(=O)(=O)NCc1ccco1	5%	-3%	0%	-6%	-2%	45µM*
O=C(NCCc1ccc(Cl)cc1)C(=O)NCC(c1ccco1)S(=O)(=O)c1ccccc1 (stereo not drawn)	.	.	.	2%	.	?
CC(C)(C)C1=C(C#N)C(c2cc3c(cc2Br)OCO3)C(C#N)=C(N)O1 (stereo not drawn)	-22%	3%	-70%	-2%	-6%	2.8µM*
CN(CC1(C)CCCO1)S(=O)(=O)c1ccc(Cl)c(S(N)(=O)=O)c1 (stereo not drawn)	.	.	.	0%	.	.
CCN(CC)c1ccc(/C=N/NC(=O)c2ccoc2C)cc1	-9%	14µM*	-9%	?	-26%	30%
O=C(/C=C/c1ccccc1O)c1ccco1	2%	-3%	-65%	-12%	?	?
O=C(CC1N=C2c3ccccc3N=C(SCc3cccc(F)c3)N2C1=O)NCc1cccs1 (stereo not drawn)	.	.	.	2%	.	8%
NS(=O)(=O)c1ccc(NC(=S)NCC2CCCO2)cc1 (stereo not drawn)	-2%	-1%	10%	-19%	5%	-17%
COc1ccc2occ(CC(=O)Nc3ccc(S(=O)(=O)Nc4nc(C)cc(C)n4)cc3)c2c1	.	.	.	-16%	.	0%
CCOC(=O)c1nnn(-c2nonc2-n2cccc2)c1CCl	17%	7%	-15%	3%	-12%	8.9µM*
SMILES	FBPA Giardia inh	LmPK inhibitor	NS1 function inh	Tb PYK inh	RE007 growth inh	Sm TGR block
Cc1ccc(CCNC(=O)c2cc(S(=O)(=O)N3CCOCC3)cn2C)cc1	10%	-4%	-8%	-1%	14%	-2%
CC(=O)Nc1ccc(C=NNc2ccc([N+](=O)[O-])cc2S(=O)(=O)Nc2ccccc2C(=O)O)cc1	.	.	.	-1%	5%	.
CCOc1ccccc1-n1nnnc1SCC(=O)NC(=O)Cc1ccccc1	.	.	.	-1%	13%	20µM*
O=C1C(Cl)=C(Nc2ccccc2)C(=O)c2ccccc21	?	-3%	1%	-3%	6%	1µM*
COc1ccc(S(=O)(=O)Nc2cccc(-c3ccc(N4CCCCCC4)nn3)c2)cc1F	.	.	.	-3%	.	2%
C/C=C/C=C/C(=O)[C@@H]1[C@@H]([C@]2(C)OC(=O)C(C)=C2O)[C@H]2/C(=C(O)/C=C/C=C/C)C(=O)[C@]1(C)C(=O)C2(C)O (stereo partly drawn)	-26%	18%	-3%	-22%	9%	10µM*
COc1ccc2ccccc2c1CN1CCN(C(=O)c2ccccc2)CC1	-15%	6%	-7%	-19%	-10%	28µM*
CCOC(=O)c1c(C)sc2c1N(C(=O)CCl)c1cc(Cl)ccc1S2	19%	3%	-37%	-1%	5%	2.5µM*
Cc1ccc(NC(=O)C2CCCN(c3nnc(C)c4c(C)n(-c5ccccc5)nc34)C2)c(Cl)c1 (stereo not drawn)	.	.	.	0%	.	0%
Cc1ccc(NS(=O)(=O)c2cccs2)nc1	-18%	-5%	5%	1%	-3%	10%
COC(=O)N[C@@H](c1cccc(F)c1)[C@@H](C)[N+](=O)[O-]	0%	.	.	.	.	.
O=C(/C=C/c1ccco1)Nc1ccc(-c2nc3ccccc3[nH]2)cc1	6%	-4%	15%	1%	22%	-18%
CSc1oc(-c2cccs2)nc1S(=O)(=O)c1ccccc1	-29%	6%	-2%	4%	-7%	-20%
COC(=O)CC1C(=O)NCCN1C(=S)Nc1ccccc1 (stereo not drawn)	-3%	-2%	6%	-13%	4%	2%
C/C(CC(=O)Nc1ccc2c(c1)OCO2)=N\NC(=O)c1ccc(N)cc1	-13%	-5%	3%	-4%	7%	40µM*
Cc1ccc2c(c1)C(=O)OC(C(=O)Nc1ccc(C(=O)O)cc1)C2 (stereo not drawn)	.	.	.	4%	.	1%
Cc1oc2c(c1C(=O)c1ccc(Cl)cc1)C(=O)C(=O)c1ccccc1-2	0.89µM*	-1%	-27%	3%	-15%	?
O=c1c(C(c2ccc(Br)cc2)c2c(O)nc3n(c2=O)CCS3)c(O)nc2n1CCS2	3%	4%	9%	-4%	10%	?
O=C1NC(=O)N(Cc2ccccc2)C(=O)/C1=C\C=C\c1ccco1	-4%	19%	.	-11%	44%	10µM*
